Test results from PubChem BioAssay (NCATS).
Records with an inconclusive call do not appear. Calls of active or inactive are those of the source. Unless noted, the call rests on the fitted dose curve; in most records, active means well fitted curve in the direction sought with a large enough effect; inconclusive means small, poorly fitted or top-dose-only effect, or another doubt; inactive means no such curve, though single readings can be large; an effect the other way counts as inactive or inconclusive. *1 amine or outer side, *2 acyl side, *3 side chain or, on linkers, in order; H or OH if unused. Where a SMILES comes first, the peptide text is derived from it. Bridges are numbered along the chain shown (N, C = ends). [ ]: non-standard residue; d: D form. The star is where a group is joined. ξ: configuration not given here. X10 = NC1=NCCC(C(N[*:1])C(=O)[*:2])N1; ΔAla(3-NHCONH2) = NC(=O)NC=C(N)C(=O)O; ξβ3hOrn = NCCCC(N)CC(=O)*; Dap = NC[CH](N)C(=O)O

Assays:
[1] = qHTS to identify inhibitors of the type 1 interferon - major histocompatibility complex class I in skeletal muscle: primary screen against the NCATS Pharmaceutical Collection (AID 1347407);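 further: luminescence of HiBiT knocked into endogenous HLA-B as interferon-induced MHC class I level; on the % scale 0 is the no-effect control and ±100 the full control effect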
Method in brief: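 Cells were seeded with 4 ng/ml IFN-beta, incubated 1 h, then dosed with compounds over eight 1:5 steps up to 46 uM final. After 24 h at 37 C, HiBiT lytic reagent was added and luminescence read after 10 min lysis in the dark.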

[2] = molecular target: Protein phosphatase 1D (Homo sapiens) (UniProt O15297); test: RapidFire Mass Spectrometry qHTS Assay for Modulators of WT P53-Induced Phosphatase 1 (WIP1) (AID 1347424);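 further: amount of dephosphorylated VEPPL-S-QETFS peptide product formed by WIP1; series mostly up to about 63 µM; plate controls were DMSO wells for no effect and GSK830371 inhibitor control at 10 µM for full effect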
Method in brief: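 WIP1 (10 nM final) was preincubated 1 h at room temperature with compounds in Tris-HCl pH 7.5, 30 mM MgCl2, TCEP, EGTA, BSA; 2 uM VEPPL-pS-QETFS phosphopeptide was added for 5 min, quenched with formic acid, and dephosphorylated product quantified by RapidFire MS.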

[3] = molecular target: Protein phosphatase 1D (Homo sapiens) (UniProt O15297); test: Rhodamine-PBP qHTS Assay for Modulators of WT P53-Induced Phosphatase 1 (WIP1) (AID 1347425); further: % of control where 0% means no effect
Method in brief: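 5 nM WIP1 + 10 uM Rh-PBP, 50 mM Tris pH 7.5, 30 mM MgCl2, 1 mM TCEP, 0.1 mM EGTA, BSA; cpds pinned, 1 hr RT; + 10 uM phosphopeptide; fluorescence 1-min reads x 11 min; delta = f1 - f0.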

[4] = Primary qHTS for inhibitors of La Crosse Virus (LACV) - induced cell death in SH-SY5Y cells (AID 1508616);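 further: top concentration of the series differs between compounds; 0% = infected DMSO wells and 100% = uninfected DMSO wells; higher means more rescue of cells from virus-induced death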
Method in brief: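 SH-SY5Y cells (6000/well) plated 24 h, then given compounds by pin transfer and LACV at 0.01 MOI for 6 days at 37C. Viability measured by ATPLite luminescence, normalized to infected DMSO and uninfected DMSO.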

[5] = molecular target: Calcium and integrin-binding protein 1 (Homo sapiens) (UniProt Q99828); test: Primary qHTS for Identification of Calcium Integrin Binding Protein 1 (CIB1) Competitor (AID 1508620);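 further: GST tagged CIB1 binding a fluorescein labelled alphaIIb integrin peptide tracer; top concentration of the series differs between compounds; on the % scale 0 is the no-effect control and ±100 the full control effect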
Method in brief: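 Fluorescence polarization competition: CIB1-GST (1 uM final) preincubated with compound 15 min at room temperature, then FITC-labeled alphaIIb peptide (100 nM final) added for another 15 min. Polarization read at Ex 480/Em 540.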

[6] = Primary qHTS for small molecule stabilizers of the endoplasmic reticulum resident proteome: Secreted ER Calcium Modulated Protein (SERCaMP) assay (AID 1508630); further: on the % scale 0 is the no-effect control and ±100 the full control effect
Method in brief: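 GLuc-SERCaMP-expressing SH-SY5Y cells, pretreated 16 h with compound, are challenged with thapsigargin to empty ER calcium stores; after 4 h, coelenterazine is added directly to the medium and luminescence is imaged.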

[7] = A High-Content qHTS Against Drug Library for the Identification of Small Molecules that Inhibit DYT1 Early Onset Primary Dystonia-Associated Cell Pathology (AID 1645839; calls by dose curve; further: series mostly up to about 46 µM)
Method in brief: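 Readout: %pathology, the punctate EGFP-TorsinA distribution from imaging, as the primary channel and cell count as the toxicity counterscreen. HEK293 Flp-In cells expressing delE TorsinA were induced with tetracycline and treated with compound for 48 h.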

[8] = molecular target: Cytochrome P450 2C9 (Homo sapiens) (UniProt P11712); test: Cytochrome P450 family 2 subfamily C member 9 (CYP2C9) small molecule antagonists: luciferase biochemical (cell-free) qHTS assay (AID 1645842; active means well fitted curve in the direction sought with a large enough effect in the repeat runs; an effect the other way counts as inactive or inconclusive; further: nearly all actives have a fitted effect of over 55% in size; further: potency means the concentration at half of the fitted maximal effect; on activity change, negative = inhibition: series mostly up to about 57 µM; on the % scale 0 is the no-effect control and ±100 the full control effect)
Method in brief: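 Luminescence, after 20 min with luciferin detection reagent, reflected CYP2C9 turnover during a 1 h NADPH-driven reaction at 37C. Enzyme-substrate mix contained 0.4% bovine serum albumin and was preincubated with compound 10 min at room temperature.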

[9] = molecular target: Cytochrome P450 2D6 (Homo sapiens) (UniProt P10635); test: Cytochrome P450 family 2 subfamily D member 6 (CYP2D6) small molecule antagonists: luciferase biochemical (cell-free) qHTS assay (AID 1645840; active means well fitted curve in the direction sought with a large enough effect in the repeat runs; an effect the other way counts as inactive or inconclusive; further: series mostly up to about 57 µM; on the % scale 0 is the no-effect control and ±100 the full control effect; nearly all actives have a fitted effect of over 55% in size)
Method in brief: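 P450-Glo luminescent screen: recombinant CYP2D6 enzyme–proluciferin substrate mix preincubated with compound 10 min at room temperature, then NADPH regeneration added for 1 h at room temperature. Detection reagent added for 20 min; luciferin light read as relative luminescence units.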

[10] = molecular target: Cytochrome P450 3A4 (Homo sapiens) (UniProt P08684); test: Cytochrome P450 family 3 subfamily A member 4 (CYP3A4) small molecule antagonists: luciferase qHTS assay (AID 1645841; active means well fitted curve in the direction sought with a large enough effect in the repeat runs; an effect the other way counts as inactive or inconclusive; further: nearly all actives have a fitted effect of over 45% in size)
Method in brief: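 P450-Glo CYP3A4 enzyme with proluciferin substrate was preincubated with DMSO-dissolved compounds for 10 min at room temperature. NADPH regeneration solution started a 1 h reaction. Detection reagent stopped it, and luminescence was read after 20 min.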

Chain of Protein phosphatase 1D (Homo sapiens) (O15297 whole entry, looked up): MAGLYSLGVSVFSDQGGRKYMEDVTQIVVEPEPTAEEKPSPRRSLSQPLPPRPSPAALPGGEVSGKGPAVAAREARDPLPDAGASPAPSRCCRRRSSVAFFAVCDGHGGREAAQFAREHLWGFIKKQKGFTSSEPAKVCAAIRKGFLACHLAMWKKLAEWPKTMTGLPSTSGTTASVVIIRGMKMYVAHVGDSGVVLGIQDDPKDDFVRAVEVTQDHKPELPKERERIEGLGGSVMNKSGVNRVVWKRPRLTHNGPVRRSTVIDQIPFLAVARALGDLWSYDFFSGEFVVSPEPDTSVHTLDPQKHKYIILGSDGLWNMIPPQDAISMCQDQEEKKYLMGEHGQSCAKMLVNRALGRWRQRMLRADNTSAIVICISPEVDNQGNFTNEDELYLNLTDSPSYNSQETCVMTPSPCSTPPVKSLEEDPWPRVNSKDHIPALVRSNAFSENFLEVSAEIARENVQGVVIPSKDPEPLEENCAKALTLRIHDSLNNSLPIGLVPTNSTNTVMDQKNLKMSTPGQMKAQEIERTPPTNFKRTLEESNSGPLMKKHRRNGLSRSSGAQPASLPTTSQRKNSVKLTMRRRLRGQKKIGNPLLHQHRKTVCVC
Chain of Cytochrome P450 2D6 (Homo sapiens) (P10635 whole entry, looked up): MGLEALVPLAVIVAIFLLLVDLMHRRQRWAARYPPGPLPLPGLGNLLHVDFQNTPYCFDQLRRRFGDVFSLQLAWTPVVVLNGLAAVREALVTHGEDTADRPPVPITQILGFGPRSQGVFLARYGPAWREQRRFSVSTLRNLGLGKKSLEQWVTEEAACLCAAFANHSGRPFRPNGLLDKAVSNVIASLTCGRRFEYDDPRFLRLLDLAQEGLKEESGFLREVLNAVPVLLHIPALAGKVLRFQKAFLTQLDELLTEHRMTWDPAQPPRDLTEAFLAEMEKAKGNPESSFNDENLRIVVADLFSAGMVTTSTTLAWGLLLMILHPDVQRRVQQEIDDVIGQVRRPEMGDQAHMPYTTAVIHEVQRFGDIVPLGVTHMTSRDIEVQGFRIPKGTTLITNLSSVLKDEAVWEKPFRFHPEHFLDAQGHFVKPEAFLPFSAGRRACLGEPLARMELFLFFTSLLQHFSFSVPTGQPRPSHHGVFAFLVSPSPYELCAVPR
Chain of Cytochrome P450 2C9 (Homo sapiens) (P11712 whole entry, looked up): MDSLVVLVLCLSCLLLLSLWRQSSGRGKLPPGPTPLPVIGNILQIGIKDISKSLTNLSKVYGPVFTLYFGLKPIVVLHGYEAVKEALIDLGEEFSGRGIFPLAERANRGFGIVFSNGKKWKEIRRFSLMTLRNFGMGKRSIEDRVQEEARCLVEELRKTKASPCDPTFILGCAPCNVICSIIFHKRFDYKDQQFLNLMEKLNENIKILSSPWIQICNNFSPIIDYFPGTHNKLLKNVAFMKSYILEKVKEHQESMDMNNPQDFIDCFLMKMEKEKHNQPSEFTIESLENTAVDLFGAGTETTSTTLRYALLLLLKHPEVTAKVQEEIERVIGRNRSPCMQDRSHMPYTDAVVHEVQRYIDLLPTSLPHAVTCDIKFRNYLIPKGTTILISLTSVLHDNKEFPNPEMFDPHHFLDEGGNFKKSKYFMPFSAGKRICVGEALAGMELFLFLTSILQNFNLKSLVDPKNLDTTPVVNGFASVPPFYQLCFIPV
Chain of Calcium and integrin-binding protein 1 (Homo sapiens) (Q99828 whole entry, looked up): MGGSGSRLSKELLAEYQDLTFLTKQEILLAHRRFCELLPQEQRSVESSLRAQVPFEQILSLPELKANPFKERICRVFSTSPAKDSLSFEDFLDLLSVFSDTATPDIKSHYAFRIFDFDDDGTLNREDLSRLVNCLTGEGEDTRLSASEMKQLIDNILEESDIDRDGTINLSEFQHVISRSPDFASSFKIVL
Chain of Cytochrome P450 3A4 (Homo sapiens) (P08684 whole entry, looked up): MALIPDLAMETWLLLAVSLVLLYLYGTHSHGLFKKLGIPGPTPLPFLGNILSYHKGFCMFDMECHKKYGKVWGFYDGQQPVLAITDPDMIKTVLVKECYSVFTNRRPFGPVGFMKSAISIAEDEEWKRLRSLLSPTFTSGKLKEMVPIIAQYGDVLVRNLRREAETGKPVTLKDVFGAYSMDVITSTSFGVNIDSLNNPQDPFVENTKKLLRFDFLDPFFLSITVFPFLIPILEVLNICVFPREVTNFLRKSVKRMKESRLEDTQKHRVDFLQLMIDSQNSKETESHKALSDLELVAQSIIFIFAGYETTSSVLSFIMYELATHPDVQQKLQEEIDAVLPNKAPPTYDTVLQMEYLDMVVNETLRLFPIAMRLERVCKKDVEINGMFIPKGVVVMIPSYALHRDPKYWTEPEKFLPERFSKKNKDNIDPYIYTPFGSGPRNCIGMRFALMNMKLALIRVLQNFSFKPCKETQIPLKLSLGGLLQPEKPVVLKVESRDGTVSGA

CCc1cc2cc(OC)c(OC)cc2c(Cc2ccccc2)n1
inactive: Potency [1] | Potency [2] | outcome [3] | outcome [4] | Potency [5] | Potency [6] | Potency [7]
active: Potency [8] 15.5 µM

O=C(O)CCC(=O)OC[C@@H](NC(=O)C(Cl)Cl)[C@H](O)c1ccc([N+](=O)[O-])cc1
inactive: Potency [1] | Potency [2] | outcome [3] | outcome [4] | Potency [5] | Potency [6] | Potency [9]

O=C(c1ccco1)N1CCNCC1
inactive: Potency [1] | Potency [2] | outcome [3] | outcome [4] | Potency [5] | Potency [6] | Potency [7] | Potency [9] | Potency [8]

CCC(=O)Oc1ccc2c(c1)CC[C@@H]1[C@@H]2CC[C@@]2(C)[C@H]1C[C@@H](OC(=O)CC)[C@@H]2OC(=O)CC
active: Potency [8] 8.71 µM
inactive: Potency [1] | Potency [2] | outcome [3] | outcome [4] | Potency [5] | Potency [6] | Potency [7]

COc1cc(NS(=O)(=O)c2ccc(N)cc2)nc(C)n1
inactive: Potency [1] | Potency [2] | outcome [3] | outcome [4] | Potency [5] | Potency [7] | Potency [9] | Potency [8]

Cc1onc(-c2ccccc2)c1C(=O)Cl
inactive: Potency [1] | Potency [2] | outcome [3] | outcome [4] | Potency [5] | Potency [7] | Potency [9] | Potency [8]

NCCCC(N)CC(=O)NCC1NC(=O)C(CO)NC(=O)C(N)CNC(=O)C(C2CCN=C(N)N2)NC(=O)C(=CNC(N)=O)NC1=O (stereo not drawn) (H-[Dap]S[Dap](ξβ3hOrn)[ΔAla(3-NHCONH2)][X10]; lactam 1-C; configuration not given here)
inactive: activity change, negative = inhibition [1] -9.07% [at 0.727 µM] | activity change, negative = inhibition [2] 2.35% [at 0.505 µM] | activity change, negative = inhibition [3] 11.7% [at 0.575 µM] | activity change [4] 8.73% [at 0.0343 µM] | activity change, negative = inhibition [5] -1.21% [at 1.07 µM] | % pathology change, negative = correction [7] -14.9% [at 0.369 µM] | activity change, negative = inhibition [9] 0.741% [at 0.91 µM] | activity change, negative = inhibition [10] -11.7% [at 0.91 µM] | activity change, negative = inhibition [8] 7.44% [at 0.91 µM]

CC(=O)OC[C@H]1O[C@@H](OC(C)=O)[C@H](OC(C)=O)[C@@H]1OC(C)=O
inactive: Potency [1] | Potency [2] | outcome [3] | outcome [4] | Potency [5] | Potency [7] | Potency [9]

CCOC(=O)Oc1ccc(CCNC(=O)[C@H](CCSC)NC(C)=O)cc1OC(=O)OCC
inactive: Potency [1] | Potency [2] | outcome [3] | outcome [4] | Potency [5] | Potency [7] | Potency [9]

Cc1c(F)cc2c(=O)c(C(=O)O)cn3c2c1CCC3C (centres undefined)
inactive: Potency [1] | Potency [2] | outcome [3] | outcome [4] | Potency [5] | Potency [7] | Potency [9] | Potency [8]

Cc1cnc(NS(=O)(=O)c2ccc(N)cc2)nc1
inactive: Potency [1] | Potency [2] | outcome [3] | outcome [4] | Potency [5] | Potency [7] | Potency [9] | Potency [8]

C[C@@]12CCC[C@H]1[C@@H]1CC[C@H]3C[C@@H](O)CC[C@]3(C)[C@H]1CC2
inactive: Potency [1] | Potency [2] | outcome [3] | outcome [4] | Potency [5] | Potency [6]
active: Potency [8] 22.9 µM
